Measured values as given in PubChem BioAssay AID2330 (Broad Institute, 2010).
About 2,800 (7.6%) of roughly 37,000 compounds were called active. Not shown: some 1% with an inconclusive outcome. This excerpt belongs to a sample that is enriched for actives. Unmarked numbers belong to inactive results. Cut-off read from the data, not from the text of the source: active = inhibition above about 80%; inconclusive = no clear call, values can overlap the other calls; inactive = below that.

Assay: NOMO-1 AML cell viability reduction, primary screen, STK33 inhibitor project, CellTiter-Glo luminescence (AID 2330)
Settings: NOMO-1 AML viability, 72 h, hits give high values, concentration not given here

Row | Structure (SMILES) | inhibition
1 | C[C@@H]1CN([C@H](C)CO)C(=O)c2cccc(NS(=O)(=O)c3ccc(Cl)cc3)c2O[C@@H]1CN(C)CC1CC1 | 0.793%
2 | Cc1ccnc(NC(c2cccc(Br)c2)c2ccc3ccc(C)nc3c2O)c1 (centres undefined) | 126% (active)
3 | Cc1ccc(OCc2n[nH]c(=S)n2C2CCCCC2)c2c1CCC2 | 111% (active)
4 | COc1ccc(NC(=O)CSc2nnc(-c3ccc(Br)cc3)n2C)cc1 | 16.2%
5 | COc1ccc(CN(C)C[C@@H]2Oc3ccc(NC(=O)c4ccncc4)cc3CC(=O)N([C@H](C)CO)C[C@H]2C)cc1 | 13.5%
6 | COc1ccccc1NC(=O)CSc1n[nH]c(C)n1 | 4.79%
7 | COC(=O)Nc1nc2ccc(Sc3ccccc3)cc2[nH]1 | 114% (active)
8 | O=C(Nc1cccnc1)c1cc2c(s1)-c1ccccc1CC2 | 108% (active)
9 | C[C@@H]1CN([C@H](C)CO)C(=O)Cc2cc(NS(C)(=O)=O)ccc2O[C@H]1CN(C)S(=O)(=O)c1ccccc1 | -9.84%
10 | C[C@H]1CN([C@@H](C)CO)C(=O)Cc2cc(NC(=O)NC3CCCCC3)ccc2O[C@H]1CN(C)S(=O)(=O)c1ccccc1 | 0.581%
11 | COc1ccc(S(=O)(=O)Nc2ccc3c(c2)CC(=O)N([C@@H](C)CO)C[C@@H](C)[C@@H](CN(C)C(=O)Nc2c(C)noc2C)O3)cc1 | -6.01%
12 | CCn1c(=O)c2c(n3c(SCC(N)=O)nnc13)-c1ccccc1CC21CCCCC1 | 98.7% (active)
13 | Cc1nnc(SCc2ccc(C(=O)c3ccc(Cl)cc3)o2)n1-c1ccccc1 | -16.2%
14 | C/C=C(/C)C(=O)O[C@H]1CC(C)(C)C[C@H]2C3=CCC4[C@@]5(C)CC[C@H](O[C@@H]6O[C@H](C(=O)O)[C@@H](O[C@@H]7O[C@H](CO)[C@H](O)[C@H](O)[C@H]7O[C@@H]7O[C@H](CO)[C@@H](O)[C@H](O)[C@H]7O)[C@H](O)[C@H]6O[C@@H]6O[C@@H](C)[C@H](O)[C@@H](O)[C@H]6O)C(C)(C)C5CC[C@@]4(C)[C@]3(C)[C@@H](OC(C)=O)[C@@H](O)[C@@]12COC(C)=O (some centres undefined) | 121% (active)
15 | Cc1cc(C)c(OCC(=O)Nc2cccnc2)c(Br)c1 | 5.52%
16 | Cc1noc(C)c1NC(=O)Nc1ccc2c(c1)C(=O)N([C@@H](C)CO)C[C@@H](C)[C@@H](CN(C)CC1CCCCC1)O2 | -6.14%
17 | C[C@@H]1CN([C@H](C)CO)C(=O)Cc2cc(NC(=O)Nc3ccc(C(F)(F)F)cc3)ccc2O[C@@H]1CN(C)S(=O)(=O)c1ccccc1 | 31.7%
18 | CC(C)NC(=O)Nc1ccc2c(c1)CC(=O)N([C@H](C)CO)C[C@H](C)[C@H](CN(C)Cc1ccc3c(c1)OCO3)O2 | 14.7%
19 | Cc1noc(C)c1NC(=O)N(C)C[C@H]1Oc2ccc(NC(=O)Nc3ccc(C(F)(F)F)cc3)cc2CC(=O)N([C@@H](C)CO)C[C@@H]1C | 8.18%
20 | C[C@@H]1CN([C@@H](C)CO)C(=O)Cc2cc(NC(=O)C3CCCCC3)ccc2O[C@@H]1CN(C)Cc1ccncc1 | 15.8%
21 | COc1ccc(OC(C)C(=O)Nc2ccc(OC)c(OC)c2)cc1 (centres undefined) | -22%
22 | C[C@H](CO)N1C[C@H](C)[C@H](CN(C)S(=O)(=O)c2ccc(Cl)cc2)Oc2ccc(NC(=O)C3CCCCC3)cc2C1=O | 7.26%
23 | C[C@H](CO)N1C[C@H](C)[C@H](CN(C)Cc2ccc(C(F)(F)F)cc2)Oc2ccc(N(C)C)cc2CC1=O | 14.9%
24 | C[C@H](CO)N1C[C@H](C)[C@@H](CN(C)Cc2ccc(C(=O)Nc3ccccc3N)cc2)Oc2c(NC(=O)C3CC3)cccc2C1=O | 106% (active)
25 | Cc1ccc([N+](=O)[O-])cc1N(CC(=O)Nc1ccc(Cl)c(C(F)(F)F)c1)S(C)(=O)=O | 67.2%

Row | Structure (SMILES) | inhibition
26 | C[C@H]1CN([C@@H](C)CO)C(=O)c2cccc(NS(=O)(=O)c3ccccc3)c2O[C@@H]1CN(C)S(=O)(=O)c1cn(C)cn1 | -9.26%
27 | C[C@H]1CN([C@@H](C)CO)C(=O)c2cc(NC(=O)Nc3ccc4c(c3)OCO4)ccc2O[C@@H]1CN(C)CC1CCCCC1 | 31.9%
28 | C[C@@H]1CN([C@@H](C)CO)C(=O)Cc2cc(NC(=O)Nc3cccc4ccccc34)ccc2O[C@@H]1CN(C)CC1CCCCC1 | 117% (active)
29 | COc1ccc(S(=O)(=O)N(C)C[C@@H]2Oc3ccc(NC(=O)C4CC4)cc3CC(=O)N([C@@H](C)CO)C[C@@H]2C)cc1 | -0.988%
30 | C[C@H]1CN([C@@H](C)CO)C(=O)c2cccc(NC(=O)C3CCCCC3)c2O[C@H]1CN(C)Cc1ccc(C(F)(F)F)cc1 | 45.9%
31 | COc1cc([C@H]2OC[C@H]3[C@@H]2CO[C@@H]3c2cc(OC)c(O[C@@H]3O[C@H](CO)[C@@H](O)[C@H](O)[C@H]3O)c(OC)c2)cc(OC)c1O | -2.62%
32 | C[C@@H]1CN([C@H](C)CO)C(=O)c2cccc(NC(=O)c3nc4ccccc4s3)c2O[C@@H]1CN(C)C | 6.43%
33 | C=CC(=O)c1ccc2ccccc2c1 | 98.4% (active)
34 | C[C@H]1CN([C@@H](C)CO)C(=O)Cc2cc(NS(=O)(=O)c3ccc(F)cc3)ccc2O[C@H]1CN(C)Cc1ccc(C(F)(F)F)cc1 | 34.1%
35 | C[C@H]1CN([C@@H](C)CO)C(=O)c2cc(NC(=O)Nc3ccc4c(c3)OCO4)ccc2O[C@@H]1CN(C)Cc1ccc(Oc2ccccc2)cc1 | 102% (active)
36 | C[C@H]1CN([C@@H](C)CO)C(=O)Cc2cc(NC(=O)CCCN(C)C)ccc2O[C@@H]1CN(C)Cc1ccc(-c2ccccc2)cc1 | 24.3%
37 | CCn1c(SCC(=O)O)nnc1-c1ccc(OC)cc1 | -32.5%
38 | CC(C)=CCCC1(C)C=Cc2c(ccc3c2[nH]c2cc(O)c(C)cc23)O1 (centres undefined) | 108% (active)
39 | C=CCn1c(=O)c(C(=O)NCc2ccccn2)c(O)c2ccccc21 | -12.4%
40 | COc1ccc(NC(=O)c2ccc(OCC(=O)Nc3ccccc3F)cc2)cc1Cl | 19.2%
41 | C[C@@H]1CCCCO[C@@H](CN(C)C)[C@@H](C)CN([C@H](C)CO)C(=O)c2cc(NC(=O)c3ccncc3)ccc2O1 | 17.5%
42 | C[C@@H]1CN([C@H](C)CO)C(=O)c2cccc(NC(=O)CCCCCC(=O)Nc3ccccc3N)c2O[C@@H]1CN(C)C(=O)Nc1ccccc1 | 7.63%
43 | Nc1nnc(SCCN2C(=O)c3ccccc3S2(=O)=O)s1 | 32.8%
44 | C[C@H]1CN([C@@H](C)CO)C(=O)Cc2cc(NC(=O)NC3CCCCC3)ccc2O[C@@H]1CN(C)Cc1ccc(Oc2ccccc2)cc1 | 94.9% (active)
45 | COC(=O)c1ccc(NC(=O)CSc2nc(-c3ccccc3)cc(=O)[nH]2)cc1 | 0.0616%
46 | CCOC(=O)c1cc(=O)c2ccc(OCc3ccccc3)cc2o1 | 105% (active)
47 | CC(C)(C)c1ccc(OCC(=O)NCc2ccccn2)c(Br)c1 | 43.9%
48 | CN1C(=O)C(O)(CC(=O)c2ccco2)c2cc([N+](=O)[O-])ccc21 (centres undefined) | 36.2%
49 | COC(=O)c1ccc(NCc2cc(O)ccc2O)cc1 | 96.2% (active)
50 | COc1ccccc1NC(=O)CCC(=O)c1ccc(C)cc1 | 29.1%

Row | Structure (SMILES) | inhibition
51 | C[C@H](CO)N1C[C@H](C)[C@H](CN(C)S(C)(=O)=O)Oc2ccc(NC(=O)c3ccncc3)cc2CC1=O | -14.9%
52 | NC(=O)CSc1oc(-c2cccs2)nc1S(=O)(=O)c1ccccc1 | 11.4%
53 | CC(=O)c1cccc(NC(=O)CN(c2ccc(F)c(Cl)c2)S(C)(=O)=O)c1 | 13.8%
54 | C[C@H](CO)N1C[C@H](C)[C@@H](CN(C)Cc2ccccc2)Oc2c(NC(=O)CCCCCC(=O)Nc3ccccc3N)cccc2C1=O | 126% (active)
55 | COc1ccc(CN(C)C[C@H]2Oc3ccc(NC(=O)Cc4ccccc4)cc3CC(=O)N([C@@H](C)CO)C[C@@H]2C)cc1 | 22.8%
56 | CCCc1nc2c(C)cc(-c3nc4ccccc4n3C)cc2n1Cc1ccc(-c2ccccc2C(=O)O)cc1 | 0.908%
57 | C[C@H](CO)N1C[C@H](C)[C@H](CN(C)S(=O)(=O)c2ccc(Cl)cc2)Oc2c(NS(C)(=O)=O)cccc2C1=O | 9.14%
58 | COc1ccccc1NC(=O)c1ccc(OCC(=O)Nc2ccccc2F)cc1 | 2.43%
59 | CCCN(Cc1cc2cccc(C)c2[nH]c1=O)S(C)(=O)=O | 10.7%
60 | COc1ccc(CCn2c(C)nc(=O)c(-c3ccccc3)c2C)cc1OC | 2.96%
61 | C[C@H]1CN([C@@H](C)CO)C(=O)Cc2cc(NC(=O)C3CCCCC3)ccc2O[C@H]1CN(C)C(=O)Nc1ccc(C(F)(F)F)cc1 | 11.2%
62 | CCOC(=O)c1c(CN2CCOCC2)nc2c3ccccc3ccn12 | -2.66%
63 | Cc1nc2ccccc2n1CC(O)COc1ccc(C2C=CCC2)cc1 (centres undefined) | 85% (active)
64 | C[C@H](CO)N1C[C@H](C)[C@H](CN(C)CC2CC2)Oc2ccc(NS(=O)(=O)c3ccccc3)cc2CC1=O | 20.8%
65 | COc1ccc(CN(C)C[C@H]2Oc3c(NC(=O)c4cnccn4)cccc3C(=O)N([C@H](C)CO)C[C@@H]2C)cc1 | 5.98%
66 | COc1ccc(NC(=O)C(=O)NCC(=O)Nc2cccc(C(F)(F)F)c2)cc1 | 14%
67 | Cc1ccc(C)c(S(=O)(=O)NC(C)C(=O)Nc2ccc(Br)cc2F)c1 (centres undefined) | 1.68%
68 | O=C(O)CCCC(=O)Nc1ccc(F)cc1 | 13.9%
69 | C[C@@H]1CN([C@@H](C)CO)C(=O)c2cc(NC(=O)Nc3cccc4ccccc34)ccc2O[C@@H]1CN(C)Cc1ccc(-c2ccccc2)cc1 | 109% (active)
70 | CCOc1c(S(=O)(=O)NCc2cccnc2)ccc(Cl)c1Cl | -5.95%
71 | C[C@H]1CN([C@@H](C)CO)C(=O)c2cccc(NC(=O)c3ccc(-c4nccs4)cc3)c2O[C@H]1CN(C)Cc1ccc(C(=O)O)cc1 | 23.4%
72 | CN1C(=O)CC(c2ccccc2)C1=O (centres undefined) | 14.7%
73 | C[C@@H]1CN([C@@H](C)CO)C(=O)Cc2cc(NC(=O)CCCCCC(=O)Nc3ccccc3N)ccc2O[C@@H]1CN(C)C(=O)NC1CCCCC1 | 8.04%
74 | CC(C)(C)c1ccc(-c2[nH]nc(NC(=O)c3ccccc3Cl)c2Br)cc1 | 123% (active)
